Unmarked numbers belong to inactive results.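 Rule for the calls: active = AUC reduced over 20% with Padj below 0.05 in at least 2 of 3 replicates; inactive = otherwise.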
Each compound was assayed on Escherichia coli IAI1 (assay: growth AUC relative to DMSO control (median of replicates) (fraction); higher = more growth (less inhibition), active = hit call of the paper). Conditions: 20 µM; 24 h.
Procedure, shortened: (§1)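 OD600 was recorded every hour for 24 h in anaerobic monocultures of gut bacteria kept at 37 °C in mGAM, seeded at OD600 0.05 and given 20 µM compound in 1% DMSO. The area under each growth curve was scaled to the plate median of solvent-only wells, or to row and column medians for the industrial chemical plate. Before this step, the minimum OD was set to 0. Reported values are medians of three biological replicates run on separate days.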

Compound | growth AUC
Cc1[nH]oc(=O)c1N=Nc1ccccc1Cl | 0.962
CCCOc1nc2ccc(I)cc2c(=O)n1CCC | 0.974
CCOCOc1ccc(C(=O)Nc2cccc(Cl)c2Cl)cc1 | 0.953
COc1ccc(Oc2ccc(NC(=O)N(C)C)cc2)cc1 | 0.996
COCCN(C(=O)CO)c1c(C)cccc1C(=O)O | 0.956
C/C=C/C=C/CCCCCCCO | 0.983
CCOC(=O)C(C)Oc1ccc(Oc2nc3ccc(Cl)cc3o2)cc1 (racemic) | 0.949

Each compound was assayed on Eubacterium rectale in the same assay as above. Conditions: 20 µM; 24 h.
Procedure, shortened: as §1

Compound | growth AUC
N#Cc1ccc(CC(=NNC(=O)Nc2ccc(OC(F)(F)F)cc2)c2cccc(C(F)(F)F)c2)cc1 (mixture of isomers) | 0.963
COC(=O)C(C)Oc1ccc(Cl)cc1Cl (stereo unspecified) | 1.14
CC(C)N(C(=O)C(=O)O)c1ccccc1 | 1.11
c1ccc(CNc2ncnc3nc[nH]c23)cc1 | 1.16
C=CCc1ccc(O)c(OC)c1 | 1.01
CCCCOC(=O)COc1ccc(Cl)cc1Cl | 0.979
CC(Oc1ccc(Cl)cc1Cl)C(=O)NC(C)(C#N)C(C)C (stereo unspecified) | 1.13
Cc1cccc(C)c1N(CC(=O)O)C(=O)CS(=O)(=O)[O-].[Na+] | 0.847
c1ccc2cc3ccccc3cc2c1 | 1.27
Cn1cc(C(=O)Nc2ccc(F)cc2-c2ccc(Cl)c(Cl)c2)c(C(F)F)n1 | 0.953
O=c1cccc2n1CCn1c-2cccc1=O | 0.956
CCCCCCC(C)OC(=O)COc1nc(F)c(Cl)c(N)c1Cl (stereo unspecified) | 0.875
Cc1[nH]n(C)c(=O)c1C(=O)c1ccc(C(F)(F)F)cc1S(C)(=O)=O | 0.972
COC(=O)[C@@H](C)Oc1ccc(Oc2ncc(C(F)(F)F)cc2Cl)cc1 | 1.05
CC(C)OC(=O)N[C@H](C(=O)N[C@H](C)c1nc2ccc(F)cc2s1)C(C)C | 1.13
O.O=C(Nc1ccc([N+](=O)[O-])cc1Cl)c1cc(Cl)ccc1O | 0.952
CC1=C(C(=O)Nc2ccccc2)CCCO1 | 0.974
CCOCCOC(=O)C(C)Oc1ccc(Oc2ncc(C(F)(F)F)cc2Cl)cc1 (stereo unspecified) | 1.05
NS(=O)(=O)[O-].[NH4+] | 1.09
CCOC(=O)CSc1nc(C(C)(C)C)nn1C(=O)N(C)C | 1.05

Compound | growth AUC
CCc1cccc(C)c1NC(=O)CS(=O)(=O)[O-].[Na+] | 0.974
ClC(COCC(Cl)C(Cl)(Cl)Cl)C(Cl)(Cl)Cl (stereo unspecified) | 0.92
CCC(C)c1cc([N+](=O)[O-])cc([N+](=O)[O-])c1OC(=O)OC(C)C (stereo unspecified) | 1.02
CC(C)(CO)C(O)(CCc1ccc(Cl)cc1)Cn1cncn1 (stereo unspecified) | 1.1
CC(C)(C)C(=O)C(Oc1ccc(Cl)cc1)n1ccnc1 (stereo unspecified) | 0.414 (active)
CC(C)(NC(=O)C(Br)C(C)(C)C)c1ccccc1 (stereo unspecified) | 0.889
COc1cc(OC)nc(NC(=O)NS(=O)(=O)c2c(Cl)nc3ccccn23)n1 | 1.01
CCc1ccc(O)cc1 | 0.988
CCOc1nc(F)cc2nc(S(=O)(=O)Nc3c(Cl)cccc3C(=O)OC)nn12 | 0.967
CCOCCc1ccc(OCCNc2ncnc(CC)c2Cl)c(C)c1C | 0.846
CCOC(=O)[C@@H](C)Oc1ccc(Oc2cnc3cc(Cl)ccc3n2)cc1 | 1.01
Cc1cccc(C)c1N(C(=O)CCl)C1CCOC1=O (stereo unspecified) | 1.09
Cc1[nH]oc(=O)c1N=Nc1ccccc1Cl | 1.03
CCCOc1nc2ccc(I)cc2c(=O)n1CCC | 0.996
CCOCOc1ccc(C(=O)Nc2cccc(Cl)c2Cl)cc1 | 0.961
COc1ccc(Oc2ccc(NC(=O)N(C)C)cc2)cc1 | 0.851
COCCN(C(=O)CO)c1c(C)cccc1C(=O)O | 1.09
C/C=C/C=C/CCCCCCCO | 1.03
CCOC(=O)C(C)Oc1ccc(Oc2nc3ccc(Cl)cc3o2)cc1 (racemic) | 0.987

— the supplement of paper PMC12669032
